Results taken from PubChem BioAssay AID540333 (Southern Research Specialized Biocontainment Screening …, 2011).
Out of some 10,000 compounds screened, about 320 (3.2%) were called active. No stated cut-off is given here; in the data, active means CPE inhibition mostly above about 9.1% (no sharp cut-off); inactive means mostly below about 7.2%. Shown is part of a subset that was picked to be rich in actives.

Assay: Dengue virus cytopathic effect inhibitors, cell-based, CPE readout, HTS (AID 540333)
Details: Dengue virus CPE inhibition in host cells, at 20 µM; hits give high values

| SMILES | CPE inhibition |
| --- | --- |
| CC(=O)CC[C@@H](C)O[C@@H]1OC(C)[C@H](O)CC1O (stereo partly drawn) | 0.175% (inactive) |
| CCN1C(=O)[C@H]2[C@@H](c3ccc(C)cc3)N3C(=O)N(c4ccc(OC)cc4)C(=O)[C@@]3(CC)[C@H]2C1=O | 0.62% (inactive) |
| CC(C)CC(NC(=O)c1ccc(Cl)cc1)C(=O)OCc1cc([N+](=O)[O-])cc2c1OCOC2 (stereo not drawn) | 1.44% (inactive) |
| CCCCCCCNC(=O)C1(CC2CC(c3cccc(Br)c3)=NO2)CCN(C(=O)Cc2ccc(F)cc2)CC1 (stereo not drawn) | 21.7% (active) |
| O=C1c2ccccc2C(=O)c2c1cccc2N1CCCC1 | 0.885% (inactive) |
| O=C(CNC(=O)c1ccc2ccccc2c1)OCC(=O)N1CCN(S(=O)(=O)c2ccc3ccccc3c2)CC1 | inactive |
| NC(=O)C1(NC(=O)[C@@H]2CC3(CC(c4cccc(NC(=O)[C@@H]5CCC(=O)N5)c4)=NO3)CN2C(=O)c2cnccn2)CC1 (stereo partly drawn) | 0.745% (inactive) |
| Cc1c(N=C2NC(=O)/C(=C/c3ccc(O)cc3)S2)c(=O)n(-c2ccccc2)n1C | 0.27% (inactive) |
| Cc1ccccc1C(=O)Nc1c2c(nc3ccccc13)CCCC2 | inactive |
| C=CCNC(=O)c1c(CSc2ccc(Cl)cc2)noc1C(=O)NCc1ccccc1 | 11.2% (active) |
| C[C@H](NC(=O)c1ncn(C)c1C(=O)N[C@@H](C)c1ccccc1)c1ccccc1 | 0.505% (inactive) |
| Cc1cc(C)cc(NC(=O)C(NCC2CCCO2)c2ccccc2)c1 (stereo not drawn) | inactive |
| C[C@@H](NC(=O)c1nc[nH]c1C(=O)OCc1ccccc1)c1ccccc1 | 0.97% (inactive) |
| CCOC(=O)C(C)(C)N(Cc1cccc(C)c1)S(=O)(=O)c1ccc(Cl)c([N+](=O)[O-])c1 | 7.24% (inactive) |
| COc1cccc(-c2ncc3ccccc3c2COC(=O)c2ccc(C(F)(F)F)cc2)c1 | 0.77% (inactive) |
| CSc1n[nH]c2nc3c(c(=O)n12)C1(CCCC1)Cc1ccccc1-3 | inactive |
| CC(=O)Nc1sc(C)c(C)c1C(=O)OCC(=O)N(CC(C)C)C1CCS(=O)(=O)C1 (stereo not drawn) | 1.31% (inactive) |
| Cc1ccsc1-c1n[nH]c(=S)n1CC(C)C | inactive |
| O=C(c1cccc(S(=O)(=O)N2CCc3ccccc3C2)c1)N1CCN(c2ccccc2)CC1 | 3% (inactive) |
| O=C(c1cc(-c2ccccc2)nn1CC1CC(c2cccnc2)=NO1)N1CCOCC1 (stereo not drawn) | 0.185% (inactive) |

| SMILES | CPE inhibition |
| --- | --- |
| CC(=O)c1c(C)[nH]c(C(=O)Nc2nc(-c3ccc(-c4ccccc4)cc3)cs2)c1C | 4.52% (inactive) |
| O=C(NCCCN1CCOCC1)c1onc(CSc2ccccn2)c1C(=O)NCCCN1CCOCC1 | inactive |
| CCOC(=O)c1c(NC(=O)C2(C)Cc3ccccc3C(=O)O2)sc2c1CCCC2 (stereo not drawn) | 4.8% (inactive) |
| O=C(NC(=S)NCC1CCCO1)c1cccs1 (stereo not drawn) | inactive |
| Cc1cc(C)n(C(=O)c2ccc([N+](=O)[O-])cc2[N+](=O)[O-])n1 | 0.325% (inactive) |
| COC(=O)c1ccccc1NC(=O)C1CCCO1 (stereo not drawn) | 3.31% (inactive) |
| Cc1ccc(-n2c(SCC(=O)Nc3ncc(Cl)cc3Cl)nc3ccccc32)cc1 | 14.9% (active) |
| Cc1ccc(OCC(=O)Nc2ccccc2Sc2ccc(Cl)cc2)c([N+](=O)[O-])n1 | 13.9% (active) |
| COC(=O)c1c(NC(=O)CN(c2ccccc2)S(C)(=O)=O)sc2c1CCCC2 | 18% (active) |
| S=C(Nc1ccc(Br)cc1)NC1CCCCC1 | 4.99% (inactive) |
| CCC(C)c1ccccc1NC(=O)COC(=O)c1ccc2[nH]c3c(c2c1)CCCC3 (stereo not drawn) | 25.9% (active) |
| CCOC(=O)[C@@H]1[C@H]2COc3cc(OC)ccc3[C@@H]2N2C(=O)N(c3ccccc3)C(=O)[C@]12C | 0.065% (inactive) |
| CCOC(=O)c1c(C(F)(F)F)cc(-c2ccc(F)cc2)nc1C | inactive |
| CCOC(=O)[C@H]1[C@H]2COc3ccc(Cl)cc3[C@@H]2N2C(=O)c3cc(F)c(F)cc3NC(=O)[C@@]12C | 18% (active) |
| Cc1ccc(OCCSCc2nnc(NC(=O)Nc3cccc(Cl)c3)s2)cc1 | 5.79% (inactive) |
| O=C(NNS(=O)(=O)c1ccc(Cl)cc1)c1ccc(S(=O)(=O)N2CCCCC2)cc1 | inactive |
| COc1cc(/C=C/C(=O)N(Cc2ccccc2)c2ccccn2)cc(OC)c1OC | inactive |
| O=C1NC(=O)C(CC(=O)N(Cc2cccs2)C2(C(=O)NC3CCCC3)CCCCC2)N1 (stereo not drawn) | 0.025% (inactive) |
| O=C(CSc1nc2ccccc2s1)Nc1cc(S(=O)(=O)N2CCOCC2)ccc1O | inactive |
| CC(=O)Oc1ccccc1C1=NN(C(=O)/C=C/c2ccccc2)C(c2ccccc2)C1 (stereo not drawn) | 8.09% (inactive) |

| SMILES | CPE inhibition |
| --- | --- |
| COC(=O)c1c(NC(=O)COC(=O)c2ccc(Cl)cc2[N+](=O)[O-])sc2c1CCCCC2 | 3.41% (inactive) |
| CCN1C(=O)S/C(=C/c2ccc(Sc3nc4ccccc4[nH]3)o2)C1=O | 7.23% (inactive) |
| CCNC(=S)N(CCc1cccc(C)c1)Cc1cc2cc(OC)c(OC)cc2[nH]c1=O | 5.32% (inactive) |
| Cc1cccc(C)c1-n1c(SCC(=O)N2CC(=O)Nc3ccccc32)nc2ccccc2c1=O | 1.7% (inactive) |
| CC[C@@]12C(=O)N(c3ccccc3)C(=O)N1[C@H](c1ccc(Br)cc1)[C@@H]1C(=O)N(C(C)(C)C)C(=O)[C@@H]12 | 5.79% (inactive) |
| CSc1ccc(/C=N/NC(=O)COc2ccc(Br)cc2Cl)cc1 | 3.23% (inactive) |
| O=C1CCCc2[nH]c3cccc(/C(=C/c4ccccc4)c4ccccc4)c3c21 | 22.5% (active) |
| Cc1ccc(S(=O)(=O)NN=C2C3CC4CC(C3)CC2C4)cc1[N+](=O)[O-] | 0.27% (inactive) |
| C/C(=N\NC(=O)CSc1nnc(C)s1)c1ccc(Cl)cc1 | inactive |
| O=C(NC(=S)NC(c1ccccc1)c1ccncc1)c1ccccc1 (stereo not drawn) | 18.9% (active) |
| O=C(NCc1ccco1)c1ccc(Cl)c(S(=O)(=O)N2CCc3ccccc32)c1 | 1.37% (inactive) |
| COCCCNC(=O)c1cccc2c(=O)c(C)c(-c3ccccc3)oc12 | 0.515% (inactive) |
| Cc1cc(C(=O)OC(C(=O)Nc2ccc(C)c(Cl)c2)c2ccccc2)c(C)o1 (stereo not drawn) | 14.6% (active) |
| c1ccc(NCc2nc3ccccc3n2CCOc2ccccc2)cc1 | 0.715% (inactive) |
| COc1ccc(NC(=O)c2ccc(C#N)cc2)cc1NS(=O)(=O)c1ccc(F)cc1 | inactive |
| O=C(CSc1nnc(SCc2cccc3ccccc23)s1)N/N=C/c1c[nH]c2ccccc12 | 23.8% (active) |
| CC1CCCCC1NC(=S)NC(=O)c1ccccc1Br (stereo not drawn) | 0.915% (inactive) |
| CCOc1ccc(Br)cc1CNCCN1CCOCC1 | inactive |
